Sampled rows, rich in hits. Any-hit rate of the full collection: about 7%.
Integrin act MD: qHTS for Activators of Integrin-Mediated Alleviation for Muscular Dystrophy. Potency, µM (top dose mostly 38.3 µM), most hits filed as activators. 0.064% of 350,000 active. AID 624291, 2012. alpha7betagal myoblasts, beta-gal FDG fluorescence, 48 h; note: nearly all actives have a fitted effect of over 60% in size
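alpha7betagal+/- myoblasts (passage 13, 250/well) treated 48 h at 37C with compounds at 1:260 dilution of DMSO stock. Lysed, then beta-galactosidase activity read as FDG fluorescence (ex 480/em 540) after 30 min, with pre-read for autofluorescence.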
D3 ag: qHTS of D3 Dopamine Receptor Agonist: qHTS. D(3) dopamine receptor (Homo sapiens), P35462. D3R DiscoveRx beta-arrestin cells, luminescence, 90 min. max activation, %. 0.58% of 410,000 active. AID 652048, 2013; in the data active = max activation above about 30%
Target sequence (P35462 whole entry, looked up): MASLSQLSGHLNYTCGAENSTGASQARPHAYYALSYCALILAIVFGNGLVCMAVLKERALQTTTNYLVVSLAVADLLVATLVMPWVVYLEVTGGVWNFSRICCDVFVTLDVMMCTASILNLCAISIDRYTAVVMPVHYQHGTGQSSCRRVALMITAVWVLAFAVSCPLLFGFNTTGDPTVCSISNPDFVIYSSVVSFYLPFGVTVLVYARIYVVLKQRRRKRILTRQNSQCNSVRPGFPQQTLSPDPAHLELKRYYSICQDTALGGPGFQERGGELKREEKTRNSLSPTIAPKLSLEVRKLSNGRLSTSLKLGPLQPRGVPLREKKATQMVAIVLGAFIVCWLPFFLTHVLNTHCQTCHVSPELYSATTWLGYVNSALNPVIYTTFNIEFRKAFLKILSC
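Agonist mode: compounds and dopamine controls were applied to plated cells for 90 min at 37 degrees C after an overnight attachment at 1500 cells/well. Luminescent read-out followed 30 - 60 minutes at room temperature with DiscoveRx detection reagent.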
ATXN viability: Viability Counterscreen for Primary qHTS for Inhibitors of ATXN expression. AID 651635, 2014. S2 cells (HEK-293 line with an ATXN2-luciferase reporter) viability, CellTiter-Fluor protease fluorescence, 24 h. 0.49% of 400,000 active. Potency, µM (doses to about 56.7 µM), hits mostly cytotoxic; note: nearly all actives have a fitted effect of over 40% in size
IL1B secr inh: qHTS for Inhibitors of Inflammasome Signaling: IL-1-beta AlphaLISA Primary Screen. AID 743279, 2014. 4.7% of 360,000 active. activity change, % at 57.5 µM. THP-1 LPS/ATP IL-1B secretion, AlphaLISA, 16 h; active compounds read low; in the data active = activity change below about -50%; inconclusive = mostly about -30% to -49%
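Secreted IL-1B measured by AlphaLISA bead assay after 16 h compound exposure of THP-1 cells; compounds (final up to 57.5 uM) added 1 h before LPS (250 ng/mL) and ATP (1.25 mM) stimulation; lower signal means less secretion.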
ATXN2 expr inh: Primary qHTS for Inhibitors of ATXN expression; Potency, µM (titrated, usually from 57 µM), hits mostly inhibitors; 0.72% of 360,000 active; HEK-293 ATXN2-luciferase reporter, luminescence, 24 h; note: nearly all actives have a fitted effect of over 55% in size
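ATXN2-luciferase reporter cells (luciferase flanked by upstream and downstream ATXN2 gene portions) were treated 24 h at 37 °C with compounds at up to 57 uM. SteadyGlo luminescence gave expression; GF-AFC fluorescence gave viability.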
D3 antag: qHTS of D3 Dopamine Receptor Antagonist: qHTS | 2.5% of 360,000 active | max response, negative = inhibition, % | AID 652054, 2013 | D3R cells, DiscoveRx beta-arrestin luminescence, antagonist mode; active compounds read low; in the data active = max response below about -50%; inconclusive = no clear call, values can overlap the other calls
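Cells expressing the human receptor were seeded at 1500 cells/well, incubated overnight at 37 degrees C in 5% CO2, then exposed to library compounds with dopamine controls for 90 minutes at 37 degrees C before luminescent detection.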
Large screens that a line does not name were inactive; ! = not active in a repeat. Unless noted, calls come from the whole dose curve; as a rule, active = well fitted curve in the direction sought with a large enough effect; inconclusive = small, poorly fitted or top-dose-only effect, or another doubt; inactive = no such curve, though single readings can be large; an effect the other way counts as inactive or inconclusive.

COc1ccc(CN2CCCC(C(=O)c3ccccc3SC)C2)cc1O (centres undefined)	D3 antag -60.7 (no result: ATXN2 expr inh)
CC(=NCCCN1CCOCC1)c1c(O)n(Cc2ccccc2)c(=O)[nH]c1=O	none
COC12CCC3(CC1C(C)(O)C(C)(C)C)[C@H]1Cc4ccc(O)c5c4[C@@]3(CCN1CC1CC1)C2O5 (some centres undefined)	ATXN viability inconclusive, IL1B secr inh inconclusive (no result: Integrin act MD)
CCOCN(C(=O)CCl)c1c(C)cccc1CC	IL1B secr inh -60
Cc1ccc2c(c1)C1CN(C)CCC1N2C(=O)c1cccs1 (centres undefined)	none
CCN(CC)CCCOC(=O)C(OC(C)C)(c1ccccc1)c1ccccc1	ATXN viability inconclusive, IL1B secr inh -56, ATXN2 expr inh inconclusive, D3 antag -101
CC(C(=O)c1cn(C)c2ccccc12)c1ccccc1 (centres undefined)	D3 antag -70
CCc1ccc(NP(=O)(Oc2ccccc2F)Oc2ccccc2F)cc1	IL1B secr inh -102
COC(=O)C1=C(c2ccc(F)cc2F)C[C@@H]2CC[C@H]1N2C(=O)N1CCCC1	none
O=C1NC(=O)C(C2CCCCCC2)C(=O)N1	Integrin act MD inconclusive
CCC(=O)O[C@](Cc1ccccc1)(c1ccccc1)[C@H](C)CN(C)C	D3 ag 55, ATXN viability inconclusive (no result: Integrin act MD, IL1B secr inh, ATXN2 expr inh, D3 antag)
c1ccc(Nc2ccc3ccccc3c2)cc1	none
COc1ccc(CCNCc2ccc(Br)cc2)cc1OC	D3 antag -60
CC(C)(C)CC(C)(C)c1ccc(O)cc1	ATXN viability 35.5µM!, ATXN2 expr inh inconclusive (no result: Integrin act MD, IL1B secr inh, D3 antag)
Cc1c(N=Cc2c(O)n(Cc3ccccc3)c(=O)[nH]c2=O)c(=O)n(-c2ccccc2)n1C	IL1B secr inh -71.6
O=C(O)Cn1cc(/C=C2\C(=O)NC(=O)N(Cc3ccco3)C2=O)c2ccccc21	D3 antag -64
CC(NC1CCCCC1)C(O)C12CC3CC(CC(C3)C1)C2 (centres undefined)	ATXN viability inconclusive, IL1B secr inh -55
COc1ccc(CCNC2CCCCC2)cc1	none
COC(=O)C1=C(c2ccc(OC(F)(F)F)cc2)C[C@@H]2CC[C@H]1N2C(=O)N1CCCC1	ATXN viability inconclusive, ATXN2 expr inh inconclusive
C[C@@H](CO)NC(=O)[C@@H]1C=C2c3cccc4[nH]cc(c34)C[C@H]2N(C)C1	D3 ag 38 (no result: Integrin act MD, ATXN viability, IL1B secr inh, ATXN2 expr inh, D3 antag)
Cc1ccccc1-n1c(/C=C/c2ccccn2)nc2ccccc2c1=O	ATXN viability inconclusive, IL1B secr inh -52.8 (no result: ATXN2 expr inh)
CC1=Nc2ccccc2/C1=C/c1c(O)n(C)c(=O)[nH]c1=O	IL1B secr inh -102.9
COC(=O)C1=C(c2ccc(OC)c(OC)c2)C[C@@H]2CC[C@H]1N2C(=O)NCCCOC(C)C	none
CC(Cc1ccc(O)cc1)NCC(O)c1ccc(O)c(O)c1 (centres undefined)	none (no result: ATXN2 expr inh)
COc1ccc(CCNCc2ccncc2)cc1OC	none
CC(CC(C(N)=O)(c1ccccc1)c1ccccc1)N(C)C (centres undefined)	none (no result: Integrin act MD, D3 ag, IL1B secr inh, D3 antag)
COC(=O)C1=C(c2ccc(OCc3ccccc3)cc2)C[C@@H]2CC[C@H]1N2C(=O)NCCCc1ccccc1	D3 antag -51
Cc1ccc2c(c1)C1C[N+](C)(CC(=O)c3ccc(Cl)cc3Cl)CCC1N2C(=O)c1ccc(F)cc1 (centres undefined)	ATXN viability inconclusive, IL1B secr inh -53.2
Cn1cc(C(=O)c2ccccc2)c2ccccc21	none
Cc1ccc(-c2nc3ccc(C)cn3c2CC(=O)N(C)C)cc1	none (no result: Integrin act MD)
C[C@@H]1NCCc2cc(O)c(O)cc21	D3 antag -74.1 (no result: Integrin act MD)
COCCCn1c(N)c(C(=O)Nc2ccccc2)c2nc3ccccc3nc21	IL1B secr inh -76
COc1ccc(OCC(=O)N2CCN(C/C=C/c3ccccc3)CC2)cc1	none (no result: ATXN viability, ATXN2 expr inh)
CCOC(=O)N(c1ccccc1)P1(=S)OCCO1	D3 antag -52
Sc1ccccc1Cl	none (no result: Integrin act MD, D3 ag, IL1B secr inh, D3 antag)
Cc1ccc(OP(=O)(NCc2ccccc2)Oc2ccc(C)cc2)cc1	IL1B secr inh inconclusive
COC1=CC(=O)[C@]2(C=C1OC)OC[C@@H]1Oc3c(ccc4c3C=CC(C)(C)O4)C(=O)[C@@H]12	D3 ag 70, ATXN viability inconclusive, ATXN2 expr inh inconclusive
CC(C)(C)c1cc(C=C(C#N)C#N)cc(C(C)(C)C)c1O	D3 ag 50, ATXN viability inconclusive, IL1B secr inh -77, ATXN2 expr inh inconclusive (no result: Integrin act MD)
COC(=O)C1=C(c2ccc(F)cc2F)C[C@@H]2CC[C@H]1N2C(=O)N1CCC(O)(c2ccc(Cl)cc2)CC1	ATXN viability inconclusive, IL1B secr inh -78, ATXN2 expr inh inconclusive
CN1CCC(N(C)c2nc(-c3ccc([N+](=O)[O-])cc3)nc3ccccc23)CC1	IL1B secr inh -96.2
CC(=O)Nc1cc(-c2cccc(C(=O)N(C)C)c2)cn2c(-c3cccc(C(F)(F)F)c3)cnc12	ATXN viability inconclusive (no result: Integrin act MD)
CN(C)S(=O)(=O)c1ccc(C(=O)NCCSc2c(-c3ccccc3)[nH]c3ccccc23)cc1	ATXN viability inconclusive (no result: Integrin act MD, IL1B secr inh, D3 antag)
Oc1cc(Cl)c(Cl)c(Cl)c1	D3 ag 61, ATXN viability inconclusive, ATXN2 expr inh inconclusive (no result: Integrin act MD)
CC(=O)OC1C(O)C2=C3C4(C)C1C(C)(C)C(=O)CC4C3(O)C(OC(C)=O)C1(CC1C)C2=O (centres undefined)	ATXN viability inconclusive, IL1B secr inh -121, ATXN2 expr inh inconclusive (no result: Integrin act MD)
CC(=O)O[C@@H]1CC[C@]2(C)C3CC[C@@]4(C)C(C[C@@H](O)[C@@H]4O)C3[C@@H](OC(C)=O)C[C@H]2C1 (some centres undefined)	none
C[N+](C)(C)Cc1ccccc1	none (no result: Integrin act MD)
Fc1ccc(CN2CCN(c3ccc(Cl)cc3)CC2)cc1	D3 antag -52.0 (no result: ATXN2 expr inh)
COC(=O)[C@@H]1[C@@H](C(=O)OC)C2(c3ccccc3-c3ccccc32)N(c2ccc(Cl)cc2)N1C#N	ATXN viability 7.1µM, IL1B secr inh -99, ATXN2 expr inh 7.1µM, D3 antag -76
O=[N+]([O-])NC1=NCCN1Cc1ccc(Cl)nc1	none (no result: Integrin act MD)
CSc1ccccc1C(=O)C1CCCN(Cc2cccc(C)n2)C1 (centres undefined)	IL1B secr inh -75.3, ATXN2 expr inh inconclusive
CCN(CC)CCNCC(=O)Nc1ccc(Cl)cc1C(=O)c1ccccc1	IL1B secr inh inconclusive, D3 antag -56

High-throughput results deposited in PubChem BioAssay by National Center for Advancing Translational Sciences (NCATS).
